Screens: PubChem BioAssay, National Center for Advancing Translational Sciences (NCATS)
The list is not random: actives were taken first. Their share in the collection is about 9.3%.
Rab9 prom act = Rab9 promoter activation; Huh7 Rab9 promoter-luciferase reporter, luminescence, 24 h; Potency, µM (titrated, usually from 9.22 µM), without a hit: top-dose activation, negative = inhibition, usual class: activators; actives 2.8% (n = 320,000); note: % of control where 0% means no effect; nearly all actives have a fitted effect of over 60% in size
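Huh7 reporter line, Rab9 promoter upstream of luciferase. Compound exposure 24 h at 37 °C in reduced-serum medium with 10% FBS. Read-out: luminescence.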
SMN2 splice enh = enhancers of SMN2 splice variant expression | HEK293 SMN2-luciferase splicing reporter, luminescence, 30-36 h | Potency, µM (doses to about 46.1 µM), inactives show at the top dose activity change, positive = activation, hits mostly activators | actives 2.8% (n = 210,000) | AID 1458; note: % of control where 0% means no effect; nearly all actives have a fitted effect of over 55% in size
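HEK293 cells carry an SMN2 minigene-luciferase reporter in which exon 7 inclusion puts luciferase in frame. Cells were seeded at 2000 cells/well, attached for 10-12 hours, then exposed to compounds for 30-36 hours at 37C before ONE-Glo luminescence.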
FLuc counter = counter-screen for miR-21 project: firefly luciferase inhibitors or activators. P08659. purified FLuc, Km substrates, luminescence inhibition. Potency, µM (series often up to 57.5 µM), without a hit: at the highest dose activity change, negative = inhibition, most hits filed as inhibitors. actives 6.9% (n = 360,000);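 note: plate controls were vehicle for no effect and reference inhibitor for full effect; nearly all actives have a fitted effect of over 55% in size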
Target sequence (P08659 whole entry, looked up): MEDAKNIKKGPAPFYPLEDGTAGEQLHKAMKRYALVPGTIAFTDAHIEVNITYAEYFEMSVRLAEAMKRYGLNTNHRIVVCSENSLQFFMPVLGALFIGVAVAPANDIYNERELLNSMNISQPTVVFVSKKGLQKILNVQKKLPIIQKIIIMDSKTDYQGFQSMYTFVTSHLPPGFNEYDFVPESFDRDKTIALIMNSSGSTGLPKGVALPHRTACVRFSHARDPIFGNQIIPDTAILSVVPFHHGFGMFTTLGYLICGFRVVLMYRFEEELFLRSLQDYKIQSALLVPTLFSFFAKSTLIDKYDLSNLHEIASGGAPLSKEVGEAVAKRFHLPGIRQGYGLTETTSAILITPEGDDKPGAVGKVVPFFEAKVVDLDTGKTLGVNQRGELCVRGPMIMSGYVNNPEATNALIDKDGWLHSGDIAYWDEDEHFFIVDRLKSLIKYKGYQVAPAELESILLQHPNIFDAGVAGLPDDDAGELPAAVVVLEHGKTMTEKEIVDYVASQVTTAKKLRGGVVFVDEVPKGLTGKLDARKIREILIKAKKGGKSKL
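Biochemical qHTS of compounds, final roughly 60 µM downward over six points, against 10 nM purified firefly luciferase using Km concentrations of substrates (10 uM D-luciferin, 10 uM ATP) in Tris acetate pH 7.5 buffer; luminescence output.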
NPC1 promoter act = NPC1 promoter activation; Huh7 NPC1 promoter luciferase reporter, 24 h; Potency, µM (highest dose often 9.22 µM), for the others: top-dose activation, usual class: activators; actives 2.4% (n = 320,000); AID 485313; note: % of control where 0% means no effect; nearly all actives have a fitted effect of over 60% in size
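Luminescence read-out of NPC1 promoter-driven luciferase in stably transfected Huh7 cells; compounds delivered in DMSO and left 24 h at 37C, 5% CO2, qHTS titration format.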
ELG1 genotox = induces genotoxicity in HEK293T cells with luciferase-tagged ELG1; AID 504466; actives 1.3% (n = 330,000); Potency, µM (highest dose often 46 µM), without a hit: at the highest dose activity change, positive = activation, usual class: activators; HEK293T ELG1-luciferase reporter, luminescence, 16 h; note: % of control where 0% means no effect; nearly all actives have a fitted effect of over 60% in size
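Step 1: seed 2,000 HEK293T ELG1-luciferase cells per well. Step 2: add compound or DMSO, incubate 16 hr at 37 °C. Step 3: ONE-Glo, 30 min at room temperature, read luminescence.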
ELG1 repair inh = ELG1-dependent DNA repair inhibition. Potency, µM (top dose mostly 46.1 µM), for inactives: at the top dose activity change, negative = inhibition, most hits filed as inhibitors. HEK293T ELG1-luciferase reporter, luminescence, 16 h; DNA damage induced by 5-fluorouridine. actives 2.3% (n = 330,000); note: % is set by controls: 0 for no effect and ±100 for the full control effect; nearly all actives have a fitted effect of over 55% in size
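Luminescence from the luciferase reporter, measured 30 min after ONE-Glo reagent at room temperature, was the read-out. Beforehand, 2,000 cells per well were exposed for 16 hr at 37 °C to 5-fluorouridine together with compound or vehicle.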
Starred values were filed as active, the others as inactive; [ ] = another dose, or the depositor's remark. Calls come from the whole dose curve; as a rule, active = well fitted curve in the direction sought with a large enough effect; inconclusive = small, poorly fitted or top-dose-only effect, or another doubt; inactive = no such curve, though single readings can be large; an effect the other way counts as inactive or inconclusive. Potency is the fitted concentration of half-maximal effect.

Screening O=C(CCCl)N1CCN(c2nc(-c3ccccc3)cs2)CC1 returned Rab9 prom act inconclusive, FLuc counter 15µM*, NPC1 promoter act inconclusive, ELG1 genotox 14% and ELG1 repair inh inconclusive.
O=C(/C=C\c1ccco1)NC(=S)Nc1ccccc1O was read as Rab9 prom act 3.2µM*, FLuc counter inconclusive, NPC1 promoter act inconclusive, ELG1 genotox 7% and ELG1 repair inh inconclusive.
For Cc1ccc(C)c(OCc2cc(C(=O)N3CCC(N4CCCC(O)C4)CC3)no2)c1 (configuration not stated) the results were Rab9 prom act 4%, FLuc counter -1%, NPC1 promoter act -1%, ELG1 genotox 4% and ELG1 repair inh 16%.
`O=C1N[C@@H](Cc2ccccc2)C(=O)N2CCC[C@@H]12` gave Rab9 prom act -6%, FLuc counter 1%, NPC1 promoter act -2%, ELG1 genotox 4% and ELG1 repair inh 0%.
`CCn1c(SCC(=O)NNC(=O)c2ccc(C)cc2)nnc1C(C)C` gave Rab9 prom act 9%, FLuc counter 5%, NPC1 promoter act -4%, ELG1 genotox -1% and ELG1 repair inh -1%.
COc1ccccc1NC(=O)CCN1C(=O)/C(=C/c2cc(OC)c(OC)c(OC)c2)SC1=S was read as Rab9 prom act -1%, FLuc counter 4%, NPC1 promoter act -5%, ELG1 genotox -4% and ELG1 repair inh inconclusive.
Screening COc1ccc(Cl)cc1NC(=O)CN1c2ccccc2CC1C (configuration not stated) returned Rab9 prom act 2%, SMN2 splice enh -47%, FLuc counter -12%, NPC1 promoter act -2%, ELG1 genotox -15% and ELG1 repair inh inconclusive.
Cc1c(C)n(Cc2ccccc2)c2ncnc(NCCO)c12 was read as Rab9 prom act 0%, FLuc counter -1%, NPC1 promoter act 2%, ELG1 genotox 1% and ELG1 repair inh -2%.
For O=C(Nc1nc(SCc2ccc(F)cc2)ns1)c1ccco1 the results were Rab9 prom act 20%, SMN2 splice enh 18µM*, FLuc counter 21µM*, NPC1 promoter act 13%, ELG1 genotox 13% and ELG1 repair inh inconclusive.
Screening O=C(COC(=O)c1cccnc1Cl)c1ccc(Cl)cc1Cl returned Rab9 prom act -8%, SMN2 splice enh -5%, FLuc counter 0.76µM*, NPC1 promoter act 0%, ELG1 genotox -1% and ELG1 repair inh -3%.
O=C(NCCc1ccccc1)c1ccc(Cn2c(SCc3ccccc3)nc3cccnc32)cc1 was read as FLuc counter 6µM*.
CCOC(=O)C1CCCN(C(=O)CSCc2ccccc2)C1 (configuration not stated) was read as Rab9 prom act 6%, SMN2 splice enh 4%, FLuc counter inconclusive, NPC1 promoter act inconclusive, ELG1 genotox 14% and ELG1 repair inh inconclusive.
For NS(=O)(=O)c1ccc(NC(=O)COC(=O)c2cccc(S(=O)(=O)N3CCCC3)c2)cc1 the results were Rab9 prom act -3%, FLuc counter 1%, NPC1 promoter act 1%, ELG1 genotox 3% and ELG1 repair inh 1%.
Screening O=C(c1ccc2oc(CCCc3ccccc3)nc2c1)N1CCCC1 returned Rab9 prom act 1.8µM*, FLuc counter 8.5µM*, NPC1 promoter act 3.2µM*, ELG1 genotox 9.2µM* and ELG1 repair inh inconclusive.
Screening C/C(=N\NC(=O)c1nn(C)cc1Br)c1ccc(NC(=O)c2ccncc2)cc1 returned Rab9 prom act 17%, SMN2 splice enh -1%, FLuc counter -5%, NPC1 promoter act 1%, ELG1 genotox 2% and ELG1 repair inh -3%.
For O=C1CC(C(=O)O)S/C(=N\N=C\c2ccc(Br)cc2)N1 (configuration not stated) the results were Rab9 prom act 0%, FLuc counter 17µM*, NPC1 promoter act -1%, ELG1 genotox 0% and ELG1 repair inh 12%.
For CC1CCN(c2nc(-c3ccncc3)nc3ccccc23)CC1 the results were Rab9 prom act -3%, SMN2 splice enh 0%, FLuc counter 2%, NPC1 promoter act -3%, ELG1 genotox -6% and ELG1 repair inh inconclusive.
Screening C#CCN(CC=C)C(=O)c1ccc(OC2CCN(S(=O)(=O)N(C)C)CC2)cc1 returned Rab9 prom act inconclusive, FLuc counter inconclusive, NPC1 promoter act 21%, ELG1 genotox -1% and ELG1 repair inh 21µM*.
Screening COc1cc(/C=N/N=C2/NC(=O)C(CC(=O)O)S2)ccc1OCc1ccc(Cl)cc1 (configuration not stated) returned Rab9 prom act 0%, SMN2 splice enh 11µM*, FLuc counter 19µM*, NPC1 promoter act -1%, ELG1 genotox inconclusive and ELG1 repair inh inconclusive.
`CC(C)N(CCNC(=O)c1ccc(OCC2CCCO2)cc1)C(C)C` (configuration not stated) gave Rab9 prom act -1%, FLuc counter -1%, NPC1 promoter act -2%, ELG1 genotox 0% and ELG1 repair inh -8%.
For Cc1ccc(-c2cc(N)n(Cc3ccc(Cl)cc3)n2)cc1 the results were Rab9 prom act -16%, SMN2 splice enh -47%, FLuc counter inconclusive, NPC1 promoter act -14%, ELG1 genotox -4% and ELG1 repair inh inconclusive.
For Cc1cc(C)nc(/N=C(\N)Nc2cccc(OCc3ccccc3)c2)n1 the results were Rab9 prom act -18%, FLuc counter 1%, NPC1 promoter act -7%, ELG1 genotox -4% and ELG1 repair inh 21µM*.
Screening COc1ccc2ccccc2c1/C=N/NC(=O)c1sc(N)c(C#N)c1C returned Rab9 prom act 11%, SMN2 splice enh inconclusive, FLuc counter inconclusive, NPC1 promoter act 4%, ELG1 genotox 4% and ELG1 repair inh -6%.
`COc1ccc(-c2nnc(-c3cc4ccccc4oc3=O)o2)cc1` gave Rab9 prom act 24%, SMN2 splice enh inconclusive, FLuc counter -1%, NPC1 promoter act 2%, ELG1 genotox 16% and ELG1 repair inh inconclusive.
Cc1cc(C(=O)CS(=O)(=O)c2ccccc2)cc(C)c1O was read as Rab9 prom act 26%, FLuc counter inconclusive, NPC1 promoter act 28%, ELG1 genotox inconclusive and ELG1 repair inh 0%.
`Cc1cccc(C(=O)NCCc2csc(C)n2)c1` gave Rab9 prom act 5%, SMN2 splice enh 1.6µM*, FLuc counter 3%, NPC1 promoter act -1%, ELG1 genotox 41% and ELG1 repair inh inconclusive.
